# The whole screen tested about 71,000 compounds, of which about 1,800 (2.5%) were called active. About 26% were inconclusive and are not listed. The sample as a whole holds a higher share of actives than the screen did. Unmarked numbers belong to inactive results. Calls come from the whole dose curve; as a rule, active = well fitted activation curve with a large enough effect in the signal ratio, with a control signal flat (not every such curve was filed as active); inconclusive = small, poorly fitted or top-dose-only effect, or effect the other way, or a change in a side signal; inactive = flat fitted curve, though single readings scatter; the % refers to the signal ratio.
# Experiment: Cell signaling CRE-BLA (Fsk stim); for activity change, negative = inhibition: % of control where 0% means no effect
# Conditions: CHO CRE-bla reporter (cAMP response element driving beta-lactamase), forskolin EC10, beta-lactamase ratio; series mostly up to 38.2 µM; activity change, negative = inhibition: at the top concentration
# How it was run: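 Cells were plated overnight at 37 °C, exposed to compound titrations plus EC10 NKH 477 for 3 h, then given CCF4 dye for 2 h at room temperature. Blue/green (460/530 nm) ratio was converted to %Activity and AC50 values calculated.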
# Potency is the fitted concentration of half-maximal effect.
SMILES,"activity change, negative = inhibition",Potency
CCOC(=O)c1sc(NC(=O)CCN2CCOCC2)c(C(=O)OCC)c1C,7.36%,
O=C(Nc1cccc(Cl)c1)OCc1ccccn1,29.5%,
COCc1cc(C)nc(Nc2cc(C)ccc2C)c1C#N,12.3%,
COc1ccc(C(=O)n2nc(-c3ccc(C)cc3)nc2N)cc1OC,15.7%,
COCCNc1nc(-n2nc(C)cc2C)nc2sc3c(c12)CCCC3,,12.6 µM (active)
c1csc(-c2cn3c(n2)SCC3)c1,-0.942%,
CCOC(=O)CSc1nnc(-c2cccc(Br)c2)o1,-0.588%,
COC(=O)C1(C)C=CCN1C(=O)c1ccccc1 (stereo unspecified),-3.13%,
CC(=O)Nc1cccc(Oc2cc(C#N)c(C#N)cc2N2CCOCC2)c1,,5.01 µM (active)
CC(=O)Nc1ccc(-c2nn3c(C)nnc3s2)cc1C,16.3%,
O=C(CCN1C(=O)c2ccccc2C1=O)Nc1ccncc1,9.45%,
Cc1ccccc1C(=O)O,-1.28%,
COc1ccc(NC(=O)CSc2nnc(-c3cccs3)n2Cc2ccco2)cc1OC,5.96%,
Cn1c(=O)[nH]c(=O)c2c1nc(N1CCCCCC1)n2CC(=O)c1ccccc1,-2.8%,
COC(=O)C(C)Sc1nc2c(c(=O)n(C)c(=O)n2C)n1Cc1cccc(C)c1 (stereo unspecified),9.27%,
C[C@@H](Nc1nc(-c2ccccc2)nc2c1oc1ccccc12)C(=O)O,3.05%,
CCOc1ccc2cc(C#N)c(SCC(=O)OC)nc2c1,-0.598%,
Cn1c(=O)[nH]c(=O)c2c1nc(Br)n2CCCCSc1nc2ccccc2o1,,2.51 µM (active)
CCOC(=O)c1oc2ccccc2c1NC(=O)c1cccs1,,3.98 µM (active)
Cc1nc2cnc(N3CCN(C)CC3)nc2n(C[C@H]2CCCO2)c1=O,5.46%,
N[C@@H](C(=O)O)c1ccc(P(=O)(O)O)cc1,3.09%,
C/C(=C\C(=O)c1ccc(Br)cc1)N1CCCCC1,-14.2%,
COC(=O)CCCCCN1C(=O)NC(c2ccc(-c3ccccc3)cc2)C(C(=O)OCc2ccccc2)=C1C (stereo unspecified),-4.41%,
CCOC(=O)C1CCN(c2ncnc3c2oc2ccc(Br)cc23)CC1,,2.51 µM (active)

SMILES,"activity change, negative = inhibition",Potency
COc1cccc2c(=O)n(CC(=O)N3CCCCCC3)ccc12,-7.62%,
O=C(Nc1cccc(F)c1)c1ccc(S(=O)(=O)N2CCCC2)cc1,-0.683%,
COC(=O)Nc1nc2ccc(Sc3ccccc3)cc2[nH]1,,2.51 µM (active)
O=C(Nc1cccnc1)c1ccc2c(c1)OCO2,1.51%,
CCOCC(=O)Nc1sc2c(c1C(=O)OCC)CCCC2,,10 µM (active)
COC(=O)C1=C(C)N(C)C(C)=C(C(=O)OC)C1c1cccc(Br)c1,2.2%,
CC(=O)NC(C)c1nc2ccccc2n1Cc1ccccc1F (stereo unspecified),-9.33%,
CC(=O)N1CC2(C)CN(C(C)=O)CC(C)(C1)C2=O,0.353%,
CC(NC(=O)Nc1ccccc1)c1ccccc1 (stereo unspecified),-3.64%,
Fc1ccc(-c2ccc(-c3nn4c(-c5ccco5)nnc4s3)o2)cc1,27.6%,
CC(C)(C)NC(=O)c1cc(NC(=O)c2ccco2)cc(NC(=O)c2ccco2)c1,15.4%,
CC(Sc1nc2ccccc2c(=O)n1Cc1ccco1)C(=O)c1ccccc1 (stereo unspecified),4.85%,
CC1C(c2ccccc2)=[N+]([O-])C2(CCCC2)N1O (stereo unspecified),-1.15%,
CCN1C(=O)c2cccc3c(N)ccc1c23,,10 µM (active)
Cc1ccc2oc(=O)ccc2c1,-1.67%,
CSc1nnc(-c2ccncc2)n1CCCN1CCCC1=O,0.937%,
C/C=C/C=C/C(=O)O,-16.5%,
C[C@@H]1O[C@@H](O[C@@H]2[C@@H](O)[C@H](OCCc3ccc(O)c(O)c3)O[C@H](CO[C@@H]3O[C@H](CO)[C@@H](O)[C@H](O)[C@H]3O)[C@H]2OC(=O)/C=C/c2ccc(O)c(O)c2)[C@H](O)[C@H](O)[C@H]1O,-1.8%,
C1CCC2OC2C1 (stereo unspecified),-9.24%,
CC(Cc1ccccc1)C(=O)N(C)Cc1ccccc1 (stereo unspecified),-6.74%,
c1ccc(Oc2ccccc2)cc1,-5.17%,
COCCn1c(=O)c(CCc2ccccc2)nc2cncnc21,5.96%,
Cc1c2c(nc3ccccc13)-c1cccc(=O)n1C2,,1.58 µM (active)
COCCOC(=O)C1=C(C)NC(=O)NC1c1ccc(Cl)cc1 (stereo unspecified),-2.61%,

SMILES,"activity change, negative = inhibition",Potency
CSc1nnc2c(n1)OC(c1cn(C)c3ccccc13)N(C(C)=O)c1ccccc1-2 (stereo unspecified),2.27% [at 7.6 µM],
O=C1CC(N2CCN(C(c3ccccc3)c3ccccc3)CC2)C(=O)N1 (stereo unspecified),-6.11%,
CCOc1cccc(=O)c2c(C)n(CC3CCCO3)c(C)c12 (stereo unspecified),0.152%,
CCOC(=O)/C=c1\s/c(=C\c2ccccc2OC)c(=O)n1CC(=O)N1CCOCC1,,2.51 µM (active)
O=C(O)c1c(Br)c(Br)c(Br)c(Br)c1C1c2ccc(O)cc2Oc2cc(O)ccc21,4.42% [at 7.6 µM],
O=C(Nc1ccccc1N1CCCCC1)c1cccc(F)c1,,12.6 µM (active)
CCOC(=O)c1cc2n(c1C)-c1ccccc1C2=O,,15.8 µM (active)
CC(C)(C)c1nc(NCC2CCCO2)c2nnn(Cc3ccccc3)c2n1 (stereo unspecified),7.95%,
COC(=O)Cn1cc(C(=O)c2cccs2)c2ccccc21,-1.19%,
O=C(O)CCSc1nnc(-c2ccccc2)n1-c1ccccc1,13.7% [at 7.6 µM],
COc1ccc(-n2c(=O)c(-c3cn(C)c4ccccc34)nc3cnc(OC)nc32)cc1,,0.2 µM (active)
CCCSc1nc2c(c(=O)n(C)c(=O)n2C)n1Cc1ccc(C)cc1,11.3%,
Cc1cc(N=CC2=C(O)CCCC2=O)no1,-1.94%,
C=CCc1cccc2cc(C(=O)OCC)c(=O)oc12,18.5%,
NC(=O)C1CC=CCC1C(=O)OCC(Cl)=C(Cl)Cl (stereo unspecified),-9.86%,
COC(=O)c1ccc(S(=O)(=O)c2ccc(C(=O)OC)s2)s1,-1.96%,
COc1ccccc1NC(=O)CSc1nc2sc(C)c(C)c2c(=O)n1Cc1ccco1,,3.98 µM (active)
COc1ccccc1C(=O)n1nc(-c2ccccc2)nc1N,-11%,
COc1ccc(O)c(C=Nc2cc(C)on2)c1,-1.66%,
COc1ccccc1CNC(=O)CCn1c(=O)sc2ccccc21,-18.5%,
c1ccc2cc(OCCN3CCCC3)ccc2c1,-1.69% [at 7.6 µM],
Cc1cc(C)cc(N)c1,-7.14%,
Cc1cccc(C(=O)O)c1,-9.1%,
